Bioassay records as filed in PubChem BioAssay.
NPSR antag = qHTS Assay for Antagonists of the Neuropeptide S Receptor: cAMP Signal Transduction; Q6W5P4; CHO-NPSR cells, cAMP TR-FRET, antagonist mode; Potency, µM (doses to about 38.3 µM), for the others: at the top dose activity change, negative = inhibition, usual class: inhibitors; 220,000 compounds, 1% hits; further: on the % scale 0 is the no-effect control and ±100 the full control effect; nearly all actives have a fitted effect of over 50% in size
KAT2A inh = qHTS Assay for Inhibitors of GCN5L2 | GCN5L2 HAT assay, ThioGlo1 CoA-SH fluorescence | Potency, µM (titrated, usually from 58.9 µM), inactives show top-dose activity change, negative = inhibition, actives largely listed as inhibitors | 390,000 compounds, 0.21% hits | Histone acetyltransferase KAT2A (Homo sapiens), Q92830 | AID 504327, 2011; further: on the % scale 0 is the no-effect control and ±100 the full control effect
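ThioGlo1-coupled HAT assay: 20nM GCN5L2, 70uM acetyl-CoA, 75uM H3(1-25) peptide, pH 7.5. Fluorescence read at 340/540nm at start and after 20 min at room temperature.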
KDM4E inh = qHTS Assay for Inhibitors of Human Jumonji Domain Containing 2E (JMJD2E). Lysine-specific demethylase 4E (Homo sapiens), B2RXH2. JMJD2E catalytic domain, FDH-coupled NADH fluorescence (FDH is formaldehyde dehydrogenase). Potency, µM (highest dose often 57.1 µM), for the others: at the highest dose activity change, negative = inhibition, hits mostly inhibitors. 230,000 compounds, 1.6% hits. AID 2147, 2009; active means well fitted inhibition curve with a large enough effect, not every such curve was filed as active; inconclusive means small, poorly fitted or top-dose-only effect, or another doubt; inactive means no such curve, though single readings can be large or run the other way;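 further: 0% = wells with enzyme and -100% = buffer wells without enzyme; nearly all actives have a fitted effect of over 50% in size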
Epigenetic derep = Quantitative High-Throughput Screen for Regulators of Epigenetic Control. AID 1865, 2009. 280,000 compounds, 0.2% hits. murine LDR cells, GFP reporter derepression, 30 h. Potency, µM (highest dose often 53.9 µM), for the others: at the highest dose GFP activation, usual class: activators; further: % of control where 0% means no effect; nearly all actives have a fitted effect of over 60% in size
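Murine LDR cells carrying a silenced, genomically integrated CMV-driven GFP reporter were exposed to compound for 30 hours at 37 C. After PBS washes, GFP-positive cells (20–120 um objects) were counted by laser-scanning microplate cytometry.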
IMPase Li cell = qHTS Assay for Identifying the Cell-Membrane Permeable IMPase Inhibitors: Potentiation with Lithium; Potency, µM (highest dose often 59.4 µM), without a hit: top-dose activity, negative = IMPase inhibition, hits mostly inhibitors; 210,000 compounds, 0.35% hits; CHO-M1 cells, IP1 TR-FRET (IP-One), carbachol + lithium;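 further: IP1 builds up when IMPase is blocked and the TR-FRET signal falls; plate controls were basal vehicle for no effect and high inhibitor control for full effect; nearly all actives have a fitted effect of over 50% in size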
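Test compounds were applied to CHO-M1 cells previously cultured for 16–30 h at 2000 per well. A small lithium amount accompanied them; after 30 min at 37C, IP1 was quantified by TR-FRET.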
Sfp inh = qHTS Assay for Inhibitors of Bacillus subtilis Sfp phosphopantetheinyl transferase (PPTase); 4'-phosphopantetheinyl transferase ffp (Bacillus subtilis), Q9F4F7; Biochemical Sfp PPTase activity, qHTS; Potency, µM, for the others: largest response in the series, negative = inhibition, actives largely listed as inhibitors; 310,000 compounds, 3.5% hits;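 further: the enzyme is Sfp with the accession as filed and its product quenches rhodamine fluorescence; 0% = enzyme reaction without inhibitor and -100% = no enzyme wells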
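Reaction rates are the 30-min fluorescence difference (ex 525, em 598 nm) in wells containing 15 nM Sfp, 5 uM rhodamine-CoA and 12.5 uM BHQ-2-YbbR at pH 7.6 with 10 mM MgCl2.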
Starred values were filed as active, the others as inactive; ? = inconclusive; . = no result given; [ ] = dose if it differs, or a comment. Hits are enriched below; roughly 3.6% of the tested compounds scored in any of these assays. Unless noted, the call rests on the fitted dose curve; in most records, active means well fitted curve in the direction sought with a large enough effect; inconclusive means small, poorly fitted or top-dose-only effect, or another doubt; inactive means no such curve, though single readings can be large; an effect the other way counts as inactive or inconclusive. Potency means the concentration at half of the fitted maximal effect.

SMILES	NPSR antag	KAT2A inh	KDM4E inh	Epigenetic derep	IMPase Li cell	Sfp inh
O=C(NCC1CC1)Nc1cccs1	17.0%	-2.5%	-0.4%	-2.1%	.	44.7µM*
Nc1ccc(S(N)(=O)=O)cc1N	-15.7%	-7.3%	7.94µM*	-3.5%	.	10.4%
CC(=O)c1c(C)oc2c1cc(NS(=O)(=O)c1ccc(C(C)(C)C)cc1)c1ccccc12	.	-13.3%	.	-0.8%	.	.
CC1=C(C#N)C(c2cn(-c3ccccc3)nc2-c2cccs2)C(C#N)=C(C)N1	-24.0%[46.1 µM]	-8.9%	?	-4.0%	-0.9%[38.3 µM]	-3.9%
CCOc1ccc(/C(O)=C2/C(=O)C(=O)N(CCOCCO)C2c2ccccn2)cc1 (stereo unspecified)	11.5%[46.1 µM]	-7.9%	-13.8%	0.9%	8.91µM*	-2.6%
O=C(N/N=C/c1cc(Cl)cc([N+](=O)[O-])c1O)c1ccccc1NS(=O)(=O)c1cccs1	31.8%	-4.5%	6.31µM*	-0.4%	.	8.1%
O=C(COc1ccc2ccccc2c1)NCCNC(=O)COc1ccc2ccccc2c1	?	-21.1%[0.501 µM]	-5.3%	0.7%	12.6µM*	2.4%
CCOC(=O)C1=C(C)NC(C)=C(C(=O)OCC)C1c1cccs1	1.0%	-1.2%	-1.5%	0.0%	6.9%	0.9%
COC(=O)CCCc1nc2ccccc2s1	-1.1%[46.1 µM]	-10.6%	0.3%	1.0%	-2.8%[38.3 µM]	19.9%
Cc1cccc(C2c3[nH]c4ccccc4c3CCN2Cc2cccn2-c2ncccn2)c1 (stereo unspecified)	-48.1%	-2.7%	31.6µM*	-1.1%	15.2%	-25.2%
COC(=O)c1sc(NC(=O)c2cc3nc(-c4ccc(Br)cc4)cc(C(F)(F)F)n3n2)c(C(=O)OC)c1C	.	0.4%	.	-0.5%	.	.
COc1ccc(/C=N/n2cnn(Cc3ccccc3Cl)c2=S)cc1	-26.1%	-13.0%	-16.6%	-0.3%	16.1%	25.1µM*
Cc1cccn2c(=O)c(/C=C(\C#N)c3nc4ccccc4[nH]3)c(Oc3ccc(C(C)(C)C)cc3)nc12	.	1.6%	.	?	.	.
CCOC(=O)CSc1nc(-c2ccc(Cl)cc2)cc(C(F)(F)F)c1C#N	.	-3.7%	.	1.8%	.	.
CCN1C(=O)/C(=C\c2ccc(-c3ccc([N+](=O)[O-])cc3OC)o2)SC1=Nc1cccc(C(=O)O)c1	-36.7%	-3.0%	-25.3%	-0.4%	19.4%	25.1µM*
NC1=NC(c2cn(-c3ccccc3)nc2-c2cccs2)n2c(nc3ccccc32)N1 (stereo unspecified)	-4.1%[46.1 µM]	-3.7%	-14.2%	11.9%	31.7%[38.3 µM]	44.7µM*
CCCCc1nc(Cl)c(CO)n1Cc1ccc(-c2ccccc2-c2nn[nH]n2)cc1	.	-3.4%	-1.2%	-0.5%	2.7%	8.6%
CCOC(=O)c1c(-c2ccc(C)cc2)csc1NC(=O)c1cc2ccccc2oc1=O	10µM*	-13.8%	6.5%	0.9%	17.6%[38.3 µM]	?
Cc1ccc(-c2nc3cnccn3c2Nc2ccc3c(c2)OCO3)o1	-19.2%[46.1 µM]	-3.2%	-10.7%	0.0%	49.9%[38.3 µM]	35.5µM*
CCC(=O)OCN1C(=O)C=CC1=O	.	.	.	.	-2.6%	.
O=C(CCC(=O)Nc1cc(C(F)(F)F)ccc1Cl)N/N=C\c1cc([N+](=O)[O-])ccc1O	.	-12.1%	.	.	.	9.6%
O=C(O)/C=C\C(=O)NNC(=O)c1cc(-c2ccccc2)n[nH]1	-26.1%	-3.4%	?	-5.3%	.	50.1µM*
